# Assay results from PubChem BioAssay AID1986 (Sanford-Burnham Center for Chemical Genomics, 2009).
# Out of some 290,000 compounds screened, about 890 (0.31%) were called active. Cut-off read from the data, not from the text of the source: active = inhibition mostly above about 52% (no sharp cut-off); inactive = mostly below about 76%. Only a selection was taken, and actives are over-represented in it overall.
# Assay: inhibitors of HIV fusion peptide binding, primary screen, biochemical, uHTS, fluorescence dequenching (AID 1986)
# Details: cell-free peptide binding, 30 min, stronger effect = higher value
# [1] = measured here: repeat confirmation average inhibition, at 18.6 µM
Structure (SMILES),inhibition (at 20 µM),inhibition [1] [%]
Cc1ccc(-n2cccc2/C=C2\C(=N)N3N=C(C(C)C)SC3=NC2=O)cc1,49.5% (inactive),–
Clc1ncc(Cn2cccn2)s1,-0.3% (inactive),–
O=C(N/N=C/c1c(F)c(F)c(F)c(F)c1F)c1cccc(S(=O)(=O)N2CCOCC2)c1,0.1% (inactive),–
O=C(Nc1cc(S(=O)(=O)N2CCCCC2)ccc1O)c1ccccc1NS(=O)(=O)c1ccc(F)c(F)c1,62.7% (active),–
Cc1ccc(C(=O)NC(C(=O)Nc2cccc(S(N)(=O)=O)c2)C(C)C)cc1 (configuration not stated),-1.6% (inactive),–
COC(=O)COc1ccc(C2Nc3c(Cl)ccc(C(=O)O)c3C3C=CCC32)cc1 (configuration not stated),62.9% (active),–
COC(=O)c1c(NC(=O)C2COc3ccccc3O2)sc2c1CCN(Cc1ccccc1)C2 (configuration not stated),3.6% (inactive),–
COc1ccccc1N1C(C)=CC(=C(C#N)c2nc3ccccc3s2)C=C1C,26.5% (inactive),–
COc1cc(OC)cc(C(=O)N2CCN(C(=O)c3ccc(-c4ccccc4)cc3)CC2)c1,-0.7% (inactive),–
CN1CC=C2C(C#N)=C(N)C(C#N)(C#N)[C@H](c3cccc(Cl)c3)C2C1 (some centres not stated),25.6% (inactive),–
O=C(c1nc2ccccn2c1CNCC1OCCc2ccccc21)N1CCOCC1 (configuration not stated),-0.8% (inactive),–
CCC(=O)Oc1ccc2c(C)cc(=O)oc2c1C(=O)c1ccccc1,1.8% (inactive),–
Cc1ccc([N+](=O)[O-])cc1S(=O)(=O)Nc1ccc(C(=O)N(C)C)cc1,-0.4% (inactive),–
CCOc1ccc(/C=C2\SC(=S)N(C(C(=O)O)c3ccccc3)C2=O)cc1OC (configuration not stated),12.1% (inactive),–
CC1=CC2=NC(=O)/C(=C\c3ccc(-c4ccc(Cl)cc4)o3)C(=N)N2O1,13.2% (inactive),–
O=Cc1cn(CCC(=O)O)nc1-c1cccc(Br)c1,1.1% (inactive),–
Oc1ccc(N=C/C=C/c2cccc(Br)c2)cc1-c1nc2ccccc2s1,61.8% (inactive),5.5
Cc1ccccc1C(=NC(=O)c1ccccc1)c1ccccc1,0.6% (inactive),–
Cc1ccc(/C=C2\SC(=S)N(C3CCS(=O)(=O)C3)C2=O)o1 (configuration not stated),25.1% (inactive),–

Structure (SMILES),inhibition (at 20 µM),inhibition [1] [%]
O=C(Nc1ccc(F)cc1)c1oc2ccccc2c1NC(=O)C1CC1,-0.2% (inactive),–
CCOC(Cn1c(SCc2cc(C(C)=O)ccc2OC)nc2ccccc2c1=O)OCC,3.3% (inactive),–
CSC1=NSC2=NC(=O)/C(=C\c3coc4ccccc4c3=O)C(=N)N12,44.5% (inactive),–
CCOc1ccc(C2C(C(=O)c3ccc(C)o3)=C(O)C(=O)N2Cc2cccnc2)cc1 (configuration not stated),-3.1% (inactive),–
O=C(O)c1ccc(/C=N/NC(=O)c2cc(-c3ccc4c5c(cccc35)CC4)n[nH]2)cc1,61.2% (inactive),7
O=C1OC(c2cccs2)=N/C1=C\c1ccc(-c2cccc(Cl)c2)o1,55.7% (inactive),21.2
O=C(Nc1nnc(C2CC2)s1)C1CC(=O)N(c2ccc3c(c2)OCCO3)C1 (configuration not stated),16.4% (inactive),–
CC(NCCc1ccc(S(N)(=O)=O)cc1)C(=O)NCCc1ccc(F)cc1 (configuration not stated),0.6% (inactive),–
COC(=O)c1cc(S(=O)(=O)NCC2CCN(Cc3cccc(Cl)c3)CC2)c[nH]1,-0.3% (inactive),–
O=C(O)/C=C\C(=O)Nc1ccccc1C(=O)NCc1ccccc1,-0.8% (inactive),–
COc1ccc(NC(=O)CCCN2C(=O)/C(=C\c3ccco3)SC2=S)cc1,33.7% (inactive),–
CCOc1cc(/C=C2\C(=O)ON=C2c2ccccc2)ccc1OC,0.3% (inactive),–
CCN(CC)c1ccc(/C=C/c2cc(-c3ccccc3)c3ccccc3n2)cc1,96.8% (active),–
COc1cc(/C=C2\SC(=Nc3ccccc3)NC2=O)cc(Cl)c1O,90% (active),60.8
COc1cc(/C=C2/C(=N)N3N=C(C(C)C)SC3=NC2=O)ccc1OS(=O)(=O)c1ccccc1,22.3% (inactive),–
COc1cc(NC(=O)C2CC(=O)NC3=C2C(=O)CCC3)c(OC)cc1Cl (configuration not stated),-1.9% (inactive),–
O=C(CC1Nc2cccc3cccc(c23)NC1=O)Nc1ccccc1 (configuration not stated),57.7% (active),–
O=[N+]([O-])c1cccc(S(=O)(=O)c2ccc(N3CCCCC3)c([N+](=O)[O-])c2)c1,2.4% (inactive),–
COc1cccc(/C=C2/C(=O)NN(c3ccccc3)C2=O)c1,15.8% (inactive),–

Structure (SMILES),inhibition (at 20 µM),inhibition [1] [%]
Cn1c(N=Nc2ccccc2)nc2ccccc21,101% (active),–
Nc1c(C(=O)N/N=C/c2cccnc2)oc2nc(-c3ccccc3)cc(-c3ccco3)c12,32.7% (inactive),–
N#CC1=C(N)OC2=C(CC/C2=C\c2ccc(F)cc2)C1c1ccc(F)cc1 (configuration not stated),73.8% (inactive),40.5
CCCCN1C(=O)/C(=C/C=C2\Oc3ccccc3N2CC)SC1=S,149% (inactive),–
COc1cccc(OC)c1C(=O)NC(=O)Nc1c(F)c(F)c(F)c(F)c1F,0.3% (inactive),–
O=C1NC(=S)S/C1=C\c1ccc(SCc2ccco2)o1,53.5% (active),–
Cn1nc(CC(=O)Nc2cccnc2N2CCOCC2)c2ccccc2c1=O,0.1% (inactive),–
O=C(OCCN1C(=O)c2cccc3c(N4CCOCC4)ccc(c23)C1=O)c1cccc(Cl)c1,151% (inactive),–
COC(=O)c1sc2ncn(N)c(=O)c2c1C,-0.5% (inactive),–
NC(=O)c1sc2nnc(-c3ccccc3)c(-c3ccccc3)c2c1N,1.6% (inactive),–
COc1cc(/C=C2\C(=O)NN(c3ccc(C)cc3)C2=O)cc([N+](=O)[O-])c1O,38% (inactive),–
O=C(OCC1O[C@@H](OC(=O)c2cc(O)c(O)c(O)c2)[C@@H](OC(=O)c2cc(O)c(O)c(O)c2)[C@@H](OC(=O)c2cc(O)c(O)c(O)c2)[C@@H]1OC(=O)c1cc(O)c(O)c(O)c1)c1cc(O)c(O)c(O)c1 (some centres not stated),56% (active),–
O=C(c1ccco1)N1CCN(c2ccc([N+](=O)[O-])c(N3CCOCC3)c2)CC1,0.8% (inactive),–
CCCCCCn1ccc(=N)cc1,-2% (inactive),–
CCCCC(=O)Nc1cccn2ncnc12,0.2% (inactive),–
N[C@@H](Cc1cc(I)c(Oc2ccc(O)c(I)c2)c(I)c1)C(=O)O,30.3% (inactive),–
Cc1nn(C)cc1CNC(=O)c1cccc(F)c1,-1.7% (inactive),–
COC(=O)c1ccc(COc2ccc(/C=C(\C#N)c3nc4ccccc4[nH]3)cc2OC)o1,4.4% (inactive),–
COc1ccccc1C(=O)NNC(=O)c1ccc2ccccc2c1,0.5% (inactive),–
